# Rows were chosen to be rich in hits. Some 4.6% of all compounds tested hit in one or more screens of this group.
# D1 ag: Allosteric Agonists of the Human D1 Dopamine Receptor: qHTS; HEK293 T-REx D1 cells, calcium flux, agonist mode; activation, % at 2 µM; 360,000 compounds, 1% hits; AID 504660, 2011; also: 0% is about no effect
# Target sequence (P21728 whole entry, looked up): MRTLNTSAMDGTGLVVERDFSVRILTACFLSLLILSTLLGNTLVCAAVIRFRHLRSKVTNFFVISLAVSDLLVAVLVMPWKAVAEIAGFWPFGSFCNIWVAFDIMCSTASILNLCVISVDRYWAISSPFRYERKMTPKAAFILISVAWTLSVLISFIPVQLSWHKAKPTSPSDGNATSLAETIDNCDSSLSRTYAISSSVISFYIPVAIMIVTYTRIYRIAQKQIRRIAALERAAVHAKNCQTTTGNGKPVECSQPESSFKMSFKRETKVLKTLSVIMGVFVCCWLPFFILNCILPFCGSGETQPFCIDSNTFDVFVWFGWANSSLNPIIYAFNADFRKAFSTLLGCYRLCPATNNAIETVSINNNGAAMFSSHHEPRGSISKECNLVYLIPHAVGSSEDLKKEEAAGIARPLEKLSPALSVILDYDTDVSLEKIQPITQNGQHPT
#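 Inducible HEK293 T-REx D1 cells, force-coupled to calcium signalling, were plated at 4000 cells/well with tetracycline and held overnight at 30 C. After no-wash calcium dye loading, compound-evoked calcium rise over 180 s flagged agonists.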
# TRHR PAM: qHTS for Small Molecule Agonists and Allosteric Enhancers of Human TRH Receptor: Primary Screen for Enhancers | TRHR cells, fluo-8 calcium fluorescence, EC20 TRH enhancement | Thyrotropin-releasing hormone receptor (Homo sapiens), P34981 | enhancement, % at 2 µM | 360,000 compounds, 0.66% hits; in the data active = enhancement above about 30%; also: 0% is about no effect
#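 TRHR-expressing cells loaded with fluo-8 calcium dye were read kinetically (ex 480/em 530) during compound addition, then stimulated with an EC20 of TRH (10 nM final). Enhancement of the Gq-mediated intracellular calcium response was scored.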
# Epigenetic reg: Quantitative High-Throughput Screen for Regulators of Epigenetic Control | murine LDR cells, GFP reporter derepression, 30 h | Potency, µM (top dose mostly 53.9 µM), for inactives: top-dose GFP activation, hits mostly activators | 280,000 compounds, 0.2% hits | AID 1865, 2009; active = well fitted activation curve with a large enough effect; inconclusive = small, poorly fitted or top-dose-only effect; also: potency is read from the fitted curve at half-maximal effect; % of control where 0% means no effect; nearly all actives have a fitted effect of over 60% in size
#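 Murine LDR cells bearing a silenced CMV-driven GFP reporter were exposed to compound for 30 h at 37 C. After PBS washes, GFP-positive cells (20-120 um objects) counted by laser-scanning microplate cytometry.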
# TRHR ag: qHTS for Small Molecule Agonists and Allosteric Enhancers of Human TRH Receptor: Primary Screen for Agonists; Thyrotropin-releasing hormone receptor (Homo sapiens), P34981; TRHR cells, calcium flux fluo-8, FDSS agonist mode; activation, % at 2 µM; 360,000 compounds, 0.18% hits; AID 493084, 2011; also: 0% is about no effect
#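 Read-out: compound-evoked intracellular calcium rise in TRHR cells, fluo-8 dye, kinetic FDSS fluorescence at 1 s/cycle following a 10-cycle baseline. Cells cultured overnight before dye loading (30 min–1.5 h, RT).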
# D1 antagonist: Antagonist of Human D 1 Dopamine Receptor: qHTS; 360,000 compounds, 3.2% hits; activity change, negative = inhibition, % at 10 µM; D(1A) dopamine receptor (Homo sapiens), P21728; HEK293 TREx D1 cells, calcium flux, dopamine EC80; active compounds read low; AID 504652, 2011; in the data active = activity change below about -30%; also: % is scaled to controls: 0 for no effect and ±100 for the full control effect
#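 Cells carrying a force-coupled, tetracycline-inducible human D1 receptor report calcium flux. Each well gets a 10 s baseline, compound with 180 s monitoring, then an EC80 dopamine stimulus with a second 180 s kinetic read.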
# D1 potentiator: Potentiators of Human D1 Dopamine Receptor: qHTS; potentiation, % at 10 µM; HEK293 TREx D1 cells, calcium flux, dopamine EC20 potentiation; 360,000 compounds, 0.036% hits; D(1A) dopamine receptor (Homo sapiens), P21728; in the data active = potentiation above about 30%; also: 0% is about no effect
# * hit, by the source's call; ? = inconclusive; . = no result given; [ ] = remark or other dose. Rule as the data show it, unless noted: active = activation above about 30%; inactive = the rest.
SMILES,D1 ag,TRHR PAM,Epigenetic reg,TRHR ag,D1 antagonist,D1 potentiator
CN1N=C(C(=O)Nc2ccc3c(c2)CCC3)CCC1=O,1,-1,0%,0,-32*,-3
CSc1ccc(C2C(C(=O)c3ccco3)=C(O)C(=O)N2c2nnc(SC)s2)cc1 (centres undefined),31*,7,.,18,-11,0
O=C(O)[C@H]1C(=CCO)O[C@H]2CC(=O)N12,.,.,-1%,.,.,.
COc1ccc(OC)c(CNc2ncc(-c3ccc(Cl)cc3)n2C)c1,-1,0,-1%,-2,4,-5
CCc1cccc(-n2c(=O)c3cccnc3n2CC(=O)Nc2ccc(F)c(C)c2)c1,7,-8,1%,0,14,-4
CC1Sc2ccc(S(=O)(=O)N3CCC(C(=O)NCCc4ccccc4)CC3)cc2NC1=O (centres undefined),8,-4,.,0,-7,-4
CC(=O)SC1CC2=CC(=O)CC[C@]2(C)C2CC[C@@]3(C)[C@@H](CC[C@@]34CCC(=O)O4)C12 (some centres undefined),.,.,0%,.,.,.
O=C(Nc1ccc([N+](=O)[O-])cc1)Nc1nc(-c2ccc(Cl)s2)cs1,29,5,-1%,0,-47*,-7
O=C1C=C(NC2=CC3OC(c4ccccc4)OCC3OC2=O)CCC1 (centres undefined),3,-8,2%,-1,-31*,-5
CC(NC(=S)Nc1ccc(OC(F)F)c(Cl)c1)C(C)(C)C (centres undefined),20,-25,0%,3,-88*,-14
O=C(OCn1nnc2ccccc2c1=O)c1cc(-c2ccccc2Cl)nc2ccccc12,3,0,0%,0,4,-7
O=C(Nc1c2c(nn1-c1ccc(Cl)cc1)CS(=O)(=O)C2)c1cccc(Cl)c1,14,-4,9%,1,-1,-1
Cc1ccc(-c2nc(C(=O)NCc3ccccc3Cl)c3n2CCCCC3)cc1,2,11,1%,0,0,0
O=C(CSc1nc2c([nH]c3ccccc32)c(=O)n1-c1ccc(F)cc1)N1CCc2ccccc21,2,9,4%,0,-45*,-4
N#CC1=C(S)N(c2ccccc2)C(c2ccc(-c3ccc(Cl)c(Cl)c3)o2)NC1=O (centres undefined),63*,1,1%,2,-17,-1
CCCN1CCN(c2ncc3c(n2)CCN(Cc2ccc(OC)c(OC)c2OC)C3)CC1,-1,0,-3%,0,-9,0
COCCNC(=O)c1ccc(-c2nc(CN3CCc4ccccc43)c(C)o2)cc1,2,-1,2%,0,5,1
CCCCNC(=O)CCNS(=O)(=O)c1ccc(Br)cc1,1,3,0%,1,-18,0
Cc1cc2c(s1)c1cnn(Cc3ccc(Br)cc3F)c(=O)c1n2C,2,0,.,0,-17,-5
CC(C)OCCCNC(=O)c1cn(C)c2ccc(S(=O)(=O)N3CCCC3)cc2c1=O,1,1,.,0,10,3
Cc1ccc(OCC(=O)Nc2ccc3nc(SCC(=O)Nc4ccc(C)cc4C)sc3c2)cc1,5,2,3%,1,-9,0
CCOc1ccc(CNC(=O)C2CCN(C(=O)N3CC(C)Oc4ccccc43)CC2)cc1 (centres undefined),2,-1,.,-1,-38*,1
COc1ccc(N2CCN(Cc3nc4c(c(=O)[nH]c(=O)n4C)n3CC(C)C)CC2)cc1,0,-4,7%,-1,1,0
C[C@@H](C(=O)Nc1ccc2ccccc2c1)[C@@H]1C[C@@]1(C)[C@@H](NC(=O)c1cnccn1)c1ccccc1,6,4,-4%,0,-30*,-1
COc1ccc(-n2c(=O)c3sc4ccccc4c3n(Cc3ccccc3C)c2=O)cc1OC,0,0,3%,0,-13,-4
SMILES,D1 ag,TRHR PAM,Epigenetic reg,TRHR ag,D1 antagonist,D1 potentiator
CCOc1ccc(CCNC(=O)c2cc(C)nc3c2c(C)nn3-c2cccc(F)c2)cc1,5,7,-1%,0,-15,4
CN1CCN(C(=O)/C=C/c2ccc([N+](=O)[O-])o2)CC1,0,-4,?,1,-32*,-3
OC(CNCCc1ccc(C(F)(F)F)cc1)COC(c1ccccc1)c1ccccc1 (centres undefined),101*,-4,.,0,12,52*
COc1ccc(C(=O)NCc2nnc(SCC(=O)Nc3ccccc3)n2-c2ccccc2)cc1,0,0,0%,0,1,-1
C[C@](O)(C(=O)Nc1ccc(S(=O)(=O)c2ccccc2)cc1)C(F)(F)F,.,.,-1%,.,.,.
Cc1cc(C)c2c(=O)cc(C(=O)Nc3ccc(S(=O)(=O)N(C)Cc4ccccc4)cc3)oc2c1,1,4,0%,0,2,4
COc1ccc(OC)c(NC(=O)CCN2CCCCC2)c1,2,3,-1%,1,-11,2
Nc1c(C(=O)Nc2ccc3c(c2)OCCO3)nnn1Cc1ccccc1Cl,18,7,.,2,6,0
Cc1ccc(C)c(C(=O)COC(=O)c2ccccc2N2C(=O)C3C4CCC(C4)C3C2=O)c1 (centres undefined),15,17,-2%,-1,-42*,-5
Cc1ccc(C(=O)C(C)OC(=O)C2CCN(c3ccc(C(F)(F)F)cn3)CC2)cc1 (centres undefined),17,-5,.,2,-17,-6
O=C(Cc1ccc(F)cc1)NCCc1csc(-c2cccc(F)c2)n1,0,5,-2%,0,13,2
COCCNc1c(-c2ccc(O)cc2)nc2ccc(Cl)cn12,0,0,-1%,-1,-41*,-10
COc1ccc(CN2C(=NC(=O)C3CC3)SC3CS(=O)(=O)CC32)cc1OC (centres undefined),2,3,.,1,-31*,-6
Cn1c(Cc2ccc(Cl)cc2)nnc1SCC(=O)NC1CC1,1,-4,.,0,33,-3
CC(C)(c1ccccc1)c1ccc(OCCCN2CCNCC2)cc1,59*,1,-3%,1,6,-4
CCOC(=O)C1=NN(C(=O)c2ccccc2)C(O)(c2ccc(C)cc2)C1 (centres undefined),19,-7,0%,0,-12,8
CC(C)Nc1nc(NC(C)(C)C)nc(Oc2ccc(=O)n(C)n2)n1,47*,-2,0%,0,14,0
CC(C)(C)SCCNC(=O)/C=C/c1ccc([N+](=O)[O-])cc1,13,24,3%,2,-36*,-5
O=C(Nc1ccccc1C(=O)Nc1nnc(C(F)(F)F)s1)c1ccccc1Cl,26,-9,2%,2,-30*,-3

# Assay outcomes: PubChem, National Center for Advancing Translational Sciences (NCATS)
